Source: PubChem (National Center for Advancing Translational Sciences (NCATS))
D2 antagonist: antagonizes the human D2 dopamine receptor | P14416 | HEK293 TREx D2 cells, calcium flux, dopamine EC80 | inhibition, % at 10 µM | actives 2% (n = 340,000) | AID 485344; in the data active means inhibition above about 30%; inactive means below that, where a call was filed; further: 0% is about no effect
Target sequence (P14416 whole entry, looked up): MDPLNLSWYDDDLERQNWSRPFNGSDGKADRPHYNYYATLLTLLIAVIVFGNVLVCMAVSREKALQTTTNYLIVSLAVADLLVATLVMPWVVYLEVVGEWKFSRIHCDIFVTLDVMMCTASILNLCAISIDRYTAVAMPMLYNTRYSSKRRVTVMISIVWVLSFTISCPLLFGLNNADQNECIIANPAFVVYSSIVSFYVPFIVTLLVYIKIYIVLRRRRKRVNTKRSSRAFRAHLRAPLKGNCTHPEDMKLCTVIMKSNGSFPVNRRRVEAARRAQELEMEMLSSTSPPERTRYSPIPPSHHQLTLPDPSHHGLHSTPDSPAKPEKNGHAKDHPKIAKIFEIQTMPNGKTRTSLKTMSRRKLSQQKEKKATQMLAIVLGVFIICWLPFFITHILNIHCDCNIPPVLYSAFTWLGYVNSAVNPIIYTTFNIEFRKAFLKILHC
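Inhibition of EC80 dopamine-driven calcium flux, recorded kinetically, defines activity here; cells are a tetracycline-induced HEK293 T-REx line expressing force-coupled D2.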
D2 PAM-1: potentiates the human D2 dopamine receptor allosterically; P14416; DiscoveRx D2 beta-arrestin cells, luminescence, 90 min; 100% = 57 uM dopamine signal; potentiation, % (test concentration not listed); actives 0.23% (n = 360,000); in the data active means potentiation above about 50%; inconclusive means mostly about 30% to 49%
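PathHunter beta-arrestin assay in DiscoveRx D2 cells. Compounds were added with an EC20 of dopamine (50 nM final) for 90 min at 37 deg C. Luminescence was read 1 h after detection reagent, with 57 uM dopamine as the EC100 control.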
D2 ag-1: agonists of human D2 dopamine receptor; activation, % at 2 µM; actives 0.53% (n = 340,000); P14416; HEK293 T-REx D2 cells, calcium flux agonist mode;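 active means activation over 3 SD above normal in the single-dose calcium agonist read, cut at about 30% in these data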; further: 0% is about no effect
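Tetracycline-induced HEK293 T-REx cells with force-coupled D2 receptor, plated overnight at 30 C, loaded with no-wash calcium dye. After a 10 s baseline, compound was pin-added and calcium flux read kinetically for 180 s; calcium rises flagged agonists.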
D2 PAM-2: positive allosteric modulators of human D2 dopamine receptor; HEK293 T-REx D2, calcium flux, EC20 dopamine potentiation; P14416; potentiation, % at 10 µM; actives 0.34% (n = 340,000);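 active means potentiation over 3 SD above the plate norm, cut at about 30% in these data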; further: 0% is about no effect
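Primary screen. Calcium kinetics in induced HEK293 T-REx D2 cells: compound pre-addition 180 s, EC20 dopamine, 180 s more.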
D2 ag-2: activates the human D2 dopamine receptor; DiscoveRx PathHunter D2 beta-arrestin, luminescence, 90 min; 100% = 57 uM dopamine signal; activation, % (no concentration beside the values); AID 624465; actives 0.084% (n = 360,000); P14416; in the data active means activation above about 40%; inconclusive means between about 15% and that limit
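DiscoveRx PathHunter D2 beta-arrestin cells (2,100/well) attached overnight, then compound-stimulated 90 min at 37 C in HBSS/10 mM HEPES/0.1% Tween-20 buffer; beta-galactosidase complementation read by luminescence after 1 h at ambient temperature. Dopamine 57 uM final (EC100) as control.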
* hit, by the source's call; ? = inconclusive; / = no result shown. Compounds with a hit are over-represented: about 2.4% of the library has one in this group of screens.

SMILES | D2 antagonist | D2 PAM-1 | D2 ag-1 | D2 PAM-2 | D2 ag-2
CC1(C)C=C(c2ccc(C=O)s2)CC(C)(C)N1 | 34* | -13 | 0 | 6 | -1
CCN(CC)S(=O)(=O)c1cccc(NC(=O)COC(=O)C2=COCCO2)c1 | 30* | -10 | 0 | -4 | 0
COc1ccc(OC)c(NC(=O)CCN2CCN(c3ccccc3F)CC2)c1 | -12 | 1 | -1 | 18 | ?
CSCCC(NC(=O)c1ccccc1)C(=O)NCCc1ccc2c(c1)OCCO2 (stereo unspecified) | 66* | -28 | 0 | -10 | 1
COc1ccc(CCNCC(=O)Nc2c(C)cc(C)cc2C)cc1OC | 45* | -3 | -1 | 8 | 6
CCCCOC(=O)c1ccc(NC(=O)CSc2nc3c(c(=O)[nH]2)CCCC3)cc1 | / | / | 1 | 2 | /
O=C(NCc1ccccc1)Nc1cccn(Cc2ccccc2Cl)c1=O | 33* | -4 | -2 | -7 | -3
O=C(O)Cc1sc(Nc2ccccc2)nc1-c1ccccc1 | / | / | 0 | 0 | /
COc1cccc(C2C(C(=O)Nc3ccccc3)=C(C)Nc3nnnn32)c1OC (stereo unspecified) | / | / | 1 | 5 | /
O=S(=O)(c1ccc(F)cc1)N1CCC(O)(c2ccc3c(c2)OCO3)CC1 | 1 | -12 | -1 | 6 | 0
Cc1cc(C)cc(NC(=O)C2CCCN(c3nnc(-n4c(C)ccc4C)s3)C2)c1 (stereo unspecified) | / | / | -1 | 25 | /
COc1cccc2cc(C(C)OC(=O)Nc3ccc(C)cc3)oc12 (stereo unspecified) | 32* | -21 | 1 | -8 | 3
S=c1[nH]c(-c2ccccc2)cn1/N=C/c1ccccc1Br | -12 | -47 | 0 | -5 | -2
COc1ccc(NC(=O)C2CCCO2)cc1Cl (stereo unspecified) | 31* | -4 | 0 | -14 | -2
CCOC(=O)C1(CCc2ccccc2)CCN(Cc2ccc(OC)cc2)CC1 | 20 | -12 | 1 | -18 | -5
Cc1cc(C)c2oc(-c3cccc(NC(=O)COc4ccc([N+](=O)[O-])cc4)c3)nc2c1 | / | / | 0 | -9 | /
CC/C(=N\NC(N)=O)c1ccc(OC)c(OC)c1 | 38* | -14 | -1 | 5 | -6
CCCOc1ccc(N)cc1N | -13 | 66* | 1 | 13 | 15
C=CCNC(=O)CN1C2CCCC1CC(NC(=O)c1ccccc1C)C2 (stereo unspecified) | -24 | -20 | 0 | 41* | -2
CCOC(=O)C1CCCN(C(=O)c2cc(-c3ccc(F)cc3)nc3ccccc23)C1 (stereo unspecified) | 47* | -2 | 0 | 5 | -1
O=c1oc2c(CN3CCCCCC3)c(O)ccc2cc1-c1nc2ccccc2[nH]1 | 14 | / | 77* | -6 | /
CCN(CC)c1ccc(NC(=O)CN2CCN(c3ccccc3OC)CC2)cc1 | / | / | -6 | -7 | /
COc1cc(/C=N/NC(=O)CCC(=O)Nc2ccc(Br)cc2)ccc1O | 32* | -10 | 0 | -11 | 1
CCC(C)Sc1nc2c(c(=O)n1C)SC(C)C2 (stereo unspecified) | -4 | 1 | -1 | 52* | -1
CC(C)c1ccc(NC(=O)C2CCCN(S(=O)(=O)c3ccc(Br)s3)C2)cc1 (stereo unspecified) | / | / | -1 | -2 | /
SMILES | D2 antagonist | D2 PAM-1 | D2 ag-1 | D2 PAM-2 | D2 ag-2
Nc1c(C(=O)NCc2ccccc2)nnn1Cc1cccc(Br)c1 | / | / | -1 | 2 | /
Cc1ccc(CNC(=O)Cn2cnc3cc([N+](=O)[O-])ccc3c2=O)cc1 | -1 | 54* | 1 | -22 | 1
COc1ccccc1C(O)P(=O)(OC(C)C)c1ccc(N(C)C)cc1 (stereo unspecified) | 31* | -4 | 1 | -3 | 0
CCc1ccc2c(c1)c(=O)c(S(=O)(=O)c1ccc(F)cc1)cn2CC(=O)Nc1ccc(C)cc1C | / | / | -1 | 10 | /
Cc1cccc(Cc2c(C)nc3nc(SCC(=O)NCc4ccccc4)nn3c2C)c1 | / | / | 0 | -3 | /
O=C1c2cccc3c(N4CCCCC4)ccc(c23)C(=O)N1CCO | 6 | -7 | 19 | -1 | 1
